# Several values for one entry are separate records, joined by “and”; a condition that tells them apart may be missing. Identical values can stand only once. Results filed as inconclusive are left out. A number with no mark means an inactive call. Activity calls are given as the source filed them. Calls come from the whole dose curve; as a rule, active = well fitted inhibition curve with a large enough effect; inconclusive = small, poorly fitted or top-dose-only effect; inactive = flat fitted curve, though single readings scatter. Where a SMILES comes first, the peptide text is derived from it.
# System: CRL-7250
# Experiment: Cytotoxic Profiling of Annotated Libraries Using Quantitative High-Throughput Screening (AID 1296008); note: nearly all actives have a fitted effect of over 60% in size
# Conditions: Five cell lines viability, CellTiter-Glo ATP luminescence, 48-72 h; max response: stronger effect = lower value
# Summary of the method: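 Cells exposed to compounds for 48 or 72 hr at 37 degrees Celsius. Viability read as ATP-coupled luminescence with CellTiter-Glo after 10 min at room temperature.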
# % is set by controls: 0 for no effect and ±100 for the full control effect; potency is the fitted concentration of half-maximal effect.
SMILES,max response,outcome,Potency
CC(=O)N1CCN(NC(=O)c2ccc(F)cc2)CC1,-0.968%,–,–
NC(=O)c1cccc(-c2cc(O)cc(OC(=O)NC3CCCCC3)c2)c1,–,inactive,–
COC(=O)[C@]12C(=O)C(C)=C(O)[C@@]1(C)C(C)=CC1[C@@]34CC[C@@H](OC(C)=O)C(C)(C)C3[C@H](C[C@]12C)OC4=O (stereo not given in full),4.87%,–,–
CC(=O)NCCCCn1c2c(c3ccccc31)C(=O)NCC2,4.55%,–,–
COC(=O)[C@@H]1C2CC3c4[nH]c5ccccc5c4CCN3CC2CC[C@@H]1O (stereo not given in full),–,inactive,–
CCNC(=O)[C@H]1O[C@H](n2cnc3c(NCC(c4ccccc4)c4ccccc4)nc(C(=O)NCCNC(=O)NC4CCN(c5ccccn5)CC4)nc32)[C@H](O)[C@@H]1O,-2.5%,–,–
C/C=C(\C)C(=O)OC[C@H]1O[C@H](O[C@H]2O[C@H](CO)[C@@H](OC(=O)/C(C)=C/C)[C@H](O)[C@H]2O[C@@H]2O[C@H](CO)[C@@H](O)[C@H](O)[C@H]2O)[C@H](O[C@@H]2O[C@H](CO)[C@@H](O)[C@H](O)[C@H]2O)[C@@H](O)[C@@H]1O,-3.07%,–,–
CC(=O)OCC1=C[C@H](O)[C@@H]2C(C(=O)O)=CO[C@@H](O[C@@H]3O[C@H](CO)[C@@H](O)[C@H](O)[C@H]3O)[C@H]12,–,inactive,–
CCn1c2ccccc2c2cc(CNC)ccc21,-18% and 2.31%,–,–
C=C1CCC2C(C)(C)C(O)CCC2(C)C1CCC(C)CCOC(=O)CCC(=O)O (stereo not given),-7.27%,–,–
CCc1c(CC(N)=O)c2cc(OCCCP(=O)(O)O)ccc2n1Cc1ccccc1,-8.49%,–,–
OC[C@H]1O[C@@H](Oc2ccc3c(c2)OC[C@H]2c4cc5c(cc4O[C@@H]32)OCO5)[C@H](O)[C@@H](O)[C@@H]1O,-1.83%,–,–
CCC[C@@H]1C[C@@H](C(=O)N[C@H](C(C)Cl)[C@H]2O[C@H](SC)[C@H](O)[C@@H](O)[C@H]2O)N(C)C1 (stereo not given in full),-2.55%,–,–
CCNC(=O)[C@@H]1CCCN1C(=O)[C@H](CCCN=C(N)N)NC(=O)[C@H](CC(C)C)NC(=O)[C@@H](C)NC(=O)[C@H](Cc1ccc(O)cc1)NC(=O)[C@H](CO)NC(=O)[C@H](Cc1c[nH]c2ccccc12)NC(=O)[C@H](Cc1cnc[nH]1)NC(=O)[C@@H]1CCC(=O)N1,–,inactive,–
C=CC(C)(O)CC/C=C(\C)C(=O)OCC1OC(OC2CCC3(C)C(CCC4(C)C3CC=C3C5CC(C)(C)C(O)CC5(C(=O)O)CCC34C)C2(C)C)C(O)C(OC2OC(CO)C(O)C(OC3OC(CO)C(O)C(OC4OC(COC5OC(CO)C(O)C(O)C5O)C(O)C(O)C4O)C3O)C2O)C1O (stereo not given),-1.92%,–,–
COc1cc(N2CCC(N(C)C)CC2)ccc1Nc1ncc(Cl)c(Nc2ccccc2P(C)(C)=O)n1,–,–,2.91 µM (active) and 1.48 µM (active)
O=c1ccn(C2OC(CO)C(O)C2O)c(=O)[nH]1 (stereo not given),–,inactive,–
CC(=O)OC1C(O)C(C)=C(CCC(C)CC(=O)O)C2(C)CCCC(C)(C)C12 (stereo not given),–,inactive,–
CC1(C)OC(=O)C(OCC2CC2)=C1c1ccc(S(C)(=O)=O)cc1,–,inactive,–
C[C@]1(O)CC[C@@H]2C(C(=O)O)=CO[C@@H](O[C@@H]3O[C@H](COC(=O)c4ccc(O)cc4)[C@@H](O)[C@H](O)[C@H]3O)[C@@H]21,2.99%,–,–

SMILES,max response,outcome,Potency
CC1NC(=O)CNC(=O)C(C(C)C)NC(=O)C2CCCN2C(=O)C(C(C)C)NC(=O)C(Cc2c[nH]c3ccccc23)NC1=O (stereo not given) (cyclo(GAWVPV); configuration not given here),–,inactive,–
CC1CCC2C(C(=O)O)=CC3C(O)C(C)(C)CC123 (stereo not given),-11.2%,–,–
O=C(O)c1cc(O)c2cccc(O)c2c1O[C@@H]1O[C@H](CO)[C@@H](O)[C@H](O)[C@H]1O,-1.91%,–,–
C[C@]12CCC(=O)C=C1[C@@H](O)C[C@@H]1[C@@H]2[C@@H](O)C[C@@]2(C)[C@H]1CC[C@]2(O)C(=O)CO,–,inactive,–
O=C(/C=C/c1ccc(O)cc1)O[C@H]1[C@@H]2C=CO[C@@H](O[C@@H]3O[C@H](CO)[C@@H](O)[C@H](O)[C@H]3O)[C@@H]2[C@@]2(CO)O[C@@H]12,-3.08%,–,–
CC1OC(O[C@H]2[C@@H](O)C[C@@]3(C)C([C@H](O)C[C@]4(C)C3CC=C3C5CC(C)(C)CC[C@]5(C(=O)OC5OC(CO)C(O)C(O)C5OC5OCC(OC6OCC(OC7OCC(O)C(O)C7O)C(O)C6O)C(OC6OCC(O)(CO)C6O)C5O)CC[C@]34C)[C@]2(C)CO)C(O)C(O)C1O (stereo not given in full),–,inactive,–
Cc1cc(O)cc(Oc2cc(C)c(C(=O)O)c(O)c2)c1,-27.9%,–,–
COC(=O)C1=CO[C@@H](O[C@@H]2O[C@H](CO[C@@H]3O[C@H](COC(=O)/C=C/c4ccc(O)cc4)[C@@H](O)[C@H](O)[C@H]3O)[C@@H](O)[C@H](O)[C@H]2O)[C@@H]2C(CO)=CC[C@H]12,4.68%,–,–
COC12CC3C(C(C)C1=CC(=O)O2)C(O)C(OC(C)=O)C1C(C)(C)C(OC(C)=O)CCC31C (stereo not given),0.349%,–,–
Cc1ccc2c(c1)C=Cc1cc(C)ccc1C2c1cn(Cc2ccc(C(=O)Nc3nn[nH]n3)o2)c(=O)[nH]c1=S,–,inactive,–
Clc1ccc2c(c1)C1=NCCN1c1c(-c3noc(C4CC4)n3)ncn1-2,–,inactive,–
Nc1ccn([C@@H]2C(F)=C(CO)[C@@H](O)[C@H]2O)c(=O)n1,-25.3%,–,–
COC1=CC(=O)O[C@@H](/C=C/c2ccccc2)[C@@H]1O,–,inactive,–
CC(/C=C/[C@]1(O)[C@@]2(C)CO[C@@]1(C)C[C@@H](O)C2)=C\C(=O)O[C@@H]1O[C@H](CO)[C@@H](O)[C@H](O)[C@H]1O,–,inactive,–
CC1=C2C=C(CO)C(CO)CCC2(C)CCC1=O (stereo not given),-3.34%,–,–
CC[C@H](C)/C=C(C)/C=C/C(=O)Cc1cc(O)c(C)c(O)c1C=O,-3.98%,–,–
CC(=O)c1c(O)cc2c(c1C)C(=O)CC(O)C2 (stereo not given),4.51%,–,–
C=C1CCC[C@]2(C)C[C@]3(O)OC(=O)C(C)=C3C[C@@H]12,–,inactive,–
CC(C)=CCCC1(C)Oc2cc3c(c4c2C2C(O4)C(C)(O)CCC21)CN(C(CCC(=O)O)C(=O)O)C3=O (stereo not given),–,inactive,–
Cn1ccnc1CCOC(c1cc2nccc(C(=O)O)c2[nH]1)c1ccccc1Cl (stereo not given),–,inactive,–

# Reference: PubChem BioAssay (NCATS)
